Consider 16 compounds from PubChem BioAssay (Tox21).

Active and inactive are the calls of the source. The call rests on the fitted dose curve; in most records, active means well fitted curve in the direction sought with a large enough effect in the repeat runs; inconclusive means weak or mixed curves; inactive means flat fitted curve, though single readings scatter.

This test is described as follows: qHTS assay to test for compound auto fluorescence at 460 nm (blue) in HepG2 cell free culture (AID 720685). The following applies: Cell-free culture medium, blue autofluorescence 405/460 nm; series mostly up to 46 µM. Summed up:
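Cell-free plates of MEM plus 10% FBS received 23 nL compound or DMSO vehicle; blue-channel (405/460 nm) intensity scored against triamterene as reference fluorophore.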
On the technique in general: Quantitative high-throughput screening tests each substance at several concentrations.
As to `CC(C)(C)CC(C)(C)c1cc(Cc2cc(C(C)(C)CC(C)(C)C)cc(-n3nc4ccccc4n3)c2O)c(O)c(-n2nc3ccccc3n2)c1`, the call was inactive.
To `CCCC(=O)N1CCCN(c2nc(N)c3cc(OC)c(OC)cc3n2)CC1` belongs “inactive”; to `COCC1=C(C(=O)OC(C)OC(=O)OC(C)C)N2C(=O)[C@@H](NC(=O)/C(=N\OC)c3csc(N)n3)[C@H]2SC1` (stereo partly specified), “inactive”; to `CN1CCC(OC(=O)C(Oc2ccc(Cl)cc2)Oc2ccc(Cl)cc2)CC1`, “inactive”.
The same measure for `CC(C)[C@@H](C)/C=C/[C@@H](C)[C@H]1CC[C@H]2/C(=C/C=C3\C[C@@H](O)CC[C@@H]3C)CCC[C@]12C`: “inactive”.
Turning to `O=C1c2ccccc2C(=O)C1c1ccc(Cl)cc1`, the compound was classed as inactive.
As to `O=C(CCCN1CCC(n2c(=S)[nH]c3ccccc32)CC1)c1ccc(F)cc1`, the compound was called inactive.
The same measure for `CC1(C)[C@@H]2CC[C@@]1(C)[C@H](OC(=O)CSC#N)C2`: “inactive”; for `CN1CCC(CN2c3ccccc3Sc3ccccc32)C1` (stereo unspecified): “inactive”; for `CC(C)Cc1ccc([C@@H](C)C(=O)NS(C)(=O)=O)cc1`: “inactive”.
With `CC(C)N1CCN(c2ccc(OC[C@H]3CO[C@](Cn4cncn4)(c4ccc(Cl)cc4Cl)O3)cc2)CC1`, the outcome was inactive.
The same measure for `Cc1ccc(C2(O)CCN(CCCC(=O)c3ccc(F)cc3)CC2)cc1`: “inactive”.
For `CCN(CC)CCOCCOC(=O)C(CC)(CC)c1ccccc1`, the result was inactive.
To `CCC(=O)c1ccc2c(c1)N(CCCN1CCN(CCO)CC1)c1ccccc1S2` belongs “inactive”; to `O=S(O)CNc1ccc(S(=O)(=O)c2ccc(NCS(=O)O)cc2)cc1`, “inactive”.
In the case of `CCCCCCCCCCCCCCCCOCCOCCOCCOCCOCCOCCOCCOCCOCCOCCOCCOCCOCCOCCOCCOCCOCCOCCOCCOCCO`, the compound was classed as inactive.
